# Source: PubChem
# Rows were chosen to be rich in hits. Some 8.1% of all compounds tested hit in one or more screens of this group.
# MCF10A rereplic – A quantitative high throughput screen for small molecules that induce DNA re-replication in MCF 10a normal breast cells | Potency, µM (top dose mostly 46.1 µM), usual class: activators | AID 624296, 2012 | actives 2.9% (n = 350,000) | MCF 10A DNA re-replication, Hoechst nuclear intensity, 48 h; further: nearly all actives have a fitted effect of over 50% in size
# KB-V1 MDR tox – qHTS assay for MDR1-selective chemotherapeutics: Primary screen using the drug-selected MDR subline cells KB-V1; actives 3.4% (n = 400,000); AID 1347076, 2019; Potency, µM (top dose mostly 46.1 µM), most hits filed as cytotoxic; KB-V1 MDR cells viability, CellTiter-Glo, 72 h; further: nearly all actives have a fitted effect of over 60% in size
#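 Compound-treated KB-V1 multidrug-resistant cells, 72 h, 37 degrees C; viability by CellTiter-Glo. Fitted qHTS curves give the values.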
# KB-3-1 tox – qHTS assay for MDR1-selective chemotherapeutics: Primary screen using the parental adenocarcinoma cell KB-3-1; KB-3-1 viability, CellTiter-Glo ATP luminescence, 72 h; Potency, µM (top dose mostly 46.1 µM), actives largely listed as cytotoxic; actives 1.4% (n = 400,000); further: nearly all actives have a fitted effect of over 60% in size
#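 Screening of KB-3-1 cells (DMEM, 10% FBS, phenol-red free) ran from lowest to highest compound concentration; after 72 h at 37 °C viability was read luminescently and curves fitted.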
# SW480 rerep – A quantitative high throughput screen for small molecules that induce DNA re-replication in SW480 colon adenocarcinoma cells. SW480 DNA re-replication, Hoechst DNA content imaging, 48 h. Potency, µM (top dose mostly 46.1 µM), actives largely listed as activators. actives 1.8% (n = 340,000). AID 624297, 2012; further: nearly all actives have a fitted effect of over 55% in size
#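 Hoechst fluorescence of nuclei (405 nm excitation, 500-530 nm emission) measured by plate-scanning imager after 48 hr compound exposure at 37 C; re-replication scored as increased number of nuclei with elevated intensity.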
# ELG1 repair inh – qHTS screen for small molecules that inhibit ELG1-dependent DNA repair in human embryonic kidney (HEK293T) cells expressing luciferase-tagged ELG1. HEK293T ELG1-luciferase reporter, luminescence, 16 h; DNA damage induced by 5-fluorouridine. Potency, µM (top dose mostly 46.1 µM), hits mostly inhibitors. actives 2.3% (n = 330,000). AID 504467, 2011; further: nearly all actives have a fitted effect of over 55% in size
#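 HEK293T cells expressing luciferase-tagged ELG1 (2,000/well) received 5-Fluorouridine plus compound or DMSO for 16 hr at 37 °C. Luciferase was read by ONE-Glo luminescence after 30 min at room temperature.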
# Numbers stand for hits; i = inactive; ? = inconclusive; nt = not tested or not shown; ! = not active in a repeat; [ ] = remark or other dose. The call rests on the fitted dose curve; in most records, active means well fitted curve in the direction sought with a large enough effect; inconclusive means small, poorly fitted or top-dose-only effect, or another doubt; inactive means no such curve, though single readings can be large; an effect the other way counts as inactive or inconclusive.
SMILES,MCF10A rereplic,KB-V1 MDR tox,KB-3-1 tox,SW480 rerep,ELG1 repair inh
COc1cccc2sc3cc(NCc4ccc5c(c4)OCO5)ccc3c(=O)c12,4.11µM,?,i,?,?
CN(C(=O)CSCC(=O)Nc1ccc(Cl)cc1)C1CCCCC1,i,i,i,i,i
Cc1cccc(NC(=O)c2cccc(N3C(=O)C4C5CCC(C5)C4C3=O)c2)c1C (stereo unspecified),i,8.2µM,i,i,i
COc1ccc(/C=C/C(=O)c2nc3ccccc3n2CC(=O)c2ccc(OC)cc2)cc1,i,23µM,i,i,i
CCOC(=O)C(NC(=O)c1ccccc1)(OCC1(CC)COC1)C(F)(F)F (stereo unspecified),i,18µM,i,i,i
O=C(OCC(=O)N1CCCCC1)c1c[nH]c2ccccc12,i,21µM,i,i,?
Cc1ccc(NC(=S)NC(NC(=O)c2ccco2)C(Cl)(Cl)Cl)cc1 (stereo unspecified),16µM,i,i,i,?
CCN(CC)C1CCN(C(=O)c2ccc(OC3CCN(C(=O)CCOC)CC3)cc2)C1 (stereo unspecified),nt,i,?,nt,nt
COc1cccc(/C=N/Nc2nc3ccccc3n3cnnc23)c1O,?,6.5µM,?,?,8.2µM
O=C(N=Nc1c(O)[nH]c2ccccc12)c1cccc(S(=O)(=O)Nc2ccccc2Cl)c1,i,i,i,i,i
Cc1cc2nn(-c3cccc4ccccc34)nc2cc1NC(=O)c1cccs1,i,16µM,i,i,i
CCc1cn(C2CC(O)C(CO)O2)c(=O)[nH]c1=O (stereo unspecified),i,i,4.6µM,i,?
CCC(C)(C)n1nnnc1C(c1cc2ccc(C)cc2[nH]c1=O)N(Cc1cccnc1)Cc1ccco1 (stereo unspecified),?,20.6µM,i,?,i
CCN(CCCNC(=O)c1cn(CC)c2ccc(S(=O)(=O)N(C)C)cc2c1=O)c1cccc(C)c1,i,16.4µM,?,i,23.1µM
N=c1c(C(=O)NCC2CCCO2)cc2c(=O)n3ccccc3nc2n1CCCO (stereo unspecified),nt,i,i,nt,nt
COc1ccc(NS(=O)(=O)c2ccc(N3CCOCC3)c(NC(=O)c3ccccc3Cl)c2)cc1,?,10µM,16µM,?,i
COc1ccc2nc(SCC(=O)O)nc(C)c2c1,i,i,i,i[9.22 µM],i
CSc1ccccc1NC(=O)CN(c1cc(C)cc(C)c1)S(C)(=O)=O,i,i,i,i,i
CC(=O)Nc1cccc(/C(C)=N/NC(=O)c2cccc(S(=O)(=O)N3CCCC3)c2)c1,nt,i,i,nt,nt
Cc1cc(C(=O)CN2CCN(CC(=O)Nc3cccc(F)c3)CC2)c(C)n1C1CC1,i,10.3µM,i,i,i
O=C([C@@H]1CCCN1C(=O)c1cccs1)N1CCN(S(=O)(=O)c2ccccc2F)CC1,i,i,i,i,i
COc1ccccc1-c1nnc2sc(-c3cnccn3)nn12,18.4µM,i,i,?,i
Fc1ccc(-[n+]2nc(Nc3ccccc3)sc2-c2c(Cl)cccc2Cl)cc1,?,i,?,i[9.22 µM],?
Cc1ccc(NC(=O)c2nc[nH]c2C(=O)NCCCCCCNC(=O)c2[nH]cnc2C(=O)Nc2ccc(C)cc2)cc1,i,i,?,i,?
Cc1nc2ccccc2c(=O)n1NC(=O)Cc1ccc(Br)cc1,i,i,i,i,i
SMILES,MCF10A rereplic,KB-V1 MDR tox,KB-3-1 tox,SW480 rerep,ELG1 repair inh
COc1cccc(-c2n[nH]nc2C2=CC(=O)CC(C)(C)C2)c1,nt,i,i,nt,nt
O=C(N/N=C/c1ccccc1)C(=O)N/N=C/c1ccccc1,i,i,i,i,i
O=C(N/N=C/c1ccccn1)c1cc(-c2ccncc2)nc2ccccc12,?,i,i,i,?
Cc1c(Cl)ccc2c(C(=O)NCCN3CCCCC3)cc(-c3ccccn3)nc12,?,?,i,?,?
CC1C/C(=C/c2ccncc2)C(=O)/C(=C/c2ccncc2)C1 (stereo unspecified),0.461µM,i,?,?,20.6µM
C=CCN1C(=O)C(Cc2ccc(OCC)cc2)S/C1=N\N=C\c1cccs1 (stereo unspecified),?,i,i,i,i
S=C(NC1CCCC1)N1CCN(c2ccccn2)CC1,i,20.6µM,i,i,i
Cc1cc(C(=O)N2CCCC(C(=O)c3cccc4ccccc34)C2)nc(C)n1 (stereo unspecified),i,?,i,i,i
CCOC(=O)C1CCN(C(=O)COC(=O)/C=C/c2ccccc2)CC1,i,i,?,7.3µM,?
CCCS(=O)(=O)N1CCCC(c2nc(-c3cccc(OC)c3)no2)C1 (stereo unspecified),i,11.6µM,i,i,?
COc1ccc(CN2CCN(C(=O)c3cc(-c4cccnc4)nc4ccc(Cl)cc34)CC2)c(OC)c1OC,i,?,i,i,9.2µM
O=C(C1=C[C@H](c2ccccc2)C[C@H](OCc2ccc(CO)cc2)O1)N1CCN(Cc2ccc3c(c2)OCO3)CC1,?,?,?,i[9.22 µM],8.2µM
CCC(C(=O)NCc1ccco1)N(C(=O)CNS(=O)(=O)c1ccccc1)c1ccc(OC)cc1 (stereo unspecified),?,23.1µM,i,i,?
Cc1ccc(C)c2[nH]c(=O)c(CN(CCN3CCCC3)C(=O)Nc3cccc(Cl)c3)cc12,i,i,?,i[9.22 µM],15µM
CCn1nc(NC(=O)c2ccco2)c2cc3ccccc3nc21,21µM,?,i,?,?
CCOc1ccc(N(Cc2ccc(C(=O)O)cc2)S(=O)(=O)c2ccc(C)cc2)cc1,3.7µM,?,?,?,i
COC(=O)Nc1ccc(S(=O)(=O)N2c3ccccc3CCC2C)cc1 (stereo unspecified),i,4.11µM,7.31µM,i,?
COc1cccc(C2Nc3ccccc3NC3=C2C(=O)CC(C)(C)C3)c1OC (stereo unspecified),i,i,i,i,i
Cc1cc(N2C(=O)C(O)=C(C(=O)c3cccs3)C2c2ccccc2)no1 (stereo unspecified),?,?,i,i,i
COc1ccc(N)cc1-n1c(C)ccc1C,i,?,i,0.517µM,?
O=C(Nc1ccc([N+](=O)[O-])cc1Cl)c1cc(Cl)ccc1O,?,1µM,1.2µM,3.2µM!,?
c1ccc(CSc2ncnc3c2oc2ccccc23)cc1,?,i,i,i,nt
O=C1c2ccccc2C(=O)N1CCCCSc1nnc(-c2ccc(OC(F)F)cc2)o1,i,3.26µM,i,i,?
COc1ccc(C(=O)/C=C/c2ccccc2F)c(OC(=O)c2ccc([N+](=O)[O-])cc2)c1,14.6µM,?,?,?,?
Cc1cc(C(=O)COC(=O)CCC(=O)c2ccc3c(c2)OCCO3)c(C)n1Cc1ccco1,?,i,i,i,?
CC1=CC(=O)C=C(C)C1=NOS(=O)(=O)c1ccccc1,7.31µM,?,?,7.31µM,?
